Tg IFNy HTS: T. gondii growth inhibition under IFN-gamma; activity change, negative = inhibition, % (test concentration not listed); hit rate 3.8% among 69,000; Toxoplasma gondii growth in IFN-gamma-treated host cells; active compounds read low; AID 1259416; in the data active means activity change below about -70%, passing the limit was not always enough;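 further: host cells are HeLa cells infected with Toxoplasma gondii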
Large screens that a line does not name were inactive. The sample as a whole holds a higher share of hits than the screen did.

CCOC(=O)Nc1nnc(CCc2ccccc2)s1	none
C[C@@H](NC(=O)C[C@H]1CC[C@@H]2[C@H](COc3ccc(NS(=O)(=O)c4ccc(Cl)cc4)cc3C(=O)N2C)O1)c1ccccc1	none
COC(=O)C1CSCC/C1=N\Nc1ccc(Cl)cc1Cl (configuration not stated)	none
CCCCC(CC)C(=O)Oc1ccc2c(c1)oc(=O)c1ccccc12 (configuration not stated)	none
Cc1cccc(Nc2nc(-c3nnc(-c4cccc(C)c4)o3)nc3ccccc23)c1	none
O=C(c1ccc(-c2cccs2)s1)c1ccc(F)cc1F	none
CC(C)[C@H]1COCn2nncc2CC[C@H](Cc2ccc(Cl)cc2)C(=O)N1	none
Cc1cccc(C(=O)Nc2c(C(=O)N3CCN(c4ccccn4)CC3)[nH]c3ccccc23)c1	none
c1cc(-n2ccnc2)cc(-n2cnnc2)c1	none
CC(C)CN1[C@@H]2CCN(C(=O)c3ccc[nH]3)CC[C@@H]2Oc2ccccc2S1(=O)=O	none
CCOCC1CC2(CCN(C(=O)Cc3ccccc3F)CC2)CO1 (configuration not stated)	none
CCN(CC)CCNC(=O)c1ccc(I)cc1	none
Cc1ccc(-c2nc(Cn3nnc(C(=O)NCc4ccccc4)c3C)c(C)o2)cc1	none
C/C=C/c1ccc(C2[C@H]3CNC[C@@H]2N3C(=O)Nc2ccccc2Cl)cc1 (some centres not stated)	none
COc1ccccc1N1CCN(C(=O)C2CCCCC2)CC1	none
CC(C)(C)NC(=S)N/N=C1/CCCc2occc21	Tg IFNy HTS -95
CN(Cc1cccc2ncccc12)C(=O)c1cnn(-c2ccc(F)cc2)c1	none
CCN1CCNC(=O)C12CCN(S(=O)(=O)c1ccc(F)cc1)CC2	none
C[C@@H]1CN([C@H](C)CO)S(=O)(=O)c2ccc(C#CC(C)(C)O)cc2O[C@H]1CN(C)Cc1ccc(F)cc1	Tg IFNy HTS -116
Cc1oc(-c2ccccc2)nc1Cn1nnc(-c2nc(-c3ccc4c(c3)OCO4)no2)c1C	none
COc1ccc2[nH]c3c(c2c1)CCNC31C(=O)N(CCC(C)C)c2ccccc21 (configuration not stated)	none
CCN1c2cc(C)ccc2-n2cccc2C12CCN(S(=O)(=O)c1ccc(OC)c(OC)c1)CC2	none
CCCCOc1ccc2c(=O)c(-c3cc(C(=O)OC)oc3C)c(C(F)(F)F)oc2c1C	Tg IFNy HTS -108
CCCCc1nc2ccccc2c(=O)n1NC(=O)c1c(O)c2ccccc2n(CCC)c1=O	Tg IFNy HTS -114
O=C(NCC1COc2ccccc2O1)Nc1csc2ccccc12 (configuration not stated)	Tg IFNy HTS -90.2
O=C(Cn1ncc2c(N3CCN(c4ccccc4)CC3)ncnc21)Nc1ccccc1F	none
Cc1nn(-c2ccc(F)cc2)c(C)c1C(=O)N1CC(c2ccncc2)C1	none
O=C(NC1CCCC1)N1CCC2(CC1)Nc1ccccc1-n1cccc12	none
CC(C(=O)NCCS(=O)(=O)N(C)C)n1cnc2ccccc21 (configuration not stated)	none
Cn1c(Cc2csc(Nc3ccc(F)cc3)n2)nnc1SCC(N)=O	none
COCCN1C(=O)C2(CCN(C(=O)[C@H]3CCCO3)CC2)c2ccccc21	none
CCOC(=O)c1nc(NCCOC)c2ccccc2n1	none
c1nc(NN2CCCCC2)c2sccc2n1	none
Cc1ncc2c(c1CNC(=O)/C=C/c1ccccc1)CCN(C(=O)c1ccc3nccnc3c1)C2	none
Cc1ccc(-c2ncc(CN(Cc3ccccc3)Cc3cccc(C)n3)cn2)cc1	Tg IFNy HTS -79
Cc1oc(-c2ccc(C(=O)NCCc3cccs3)cc2)nc1CN1CCc2ccccc21	Tg IFNy HTS -89
CC(=O)N1CCC(C(=O)NCc2ccccc2)(N(C(=O)c2ccc(Br)cc2)c2ccc(C)cc2)CC1	none
COc1ccc(-c2ncc(Cl)cn2)c2ccc(C)nc12	none
CN1C[C@H](NC(=O)c2ccccc2N2CCS(=O)(=O)CC2)C[C@H]1CO	none
COc1ccc(-c2nc(C)c(CCNS(=O)(=O)c3cc(F)ccc3F)s2)cc1OC	none
Cc1cnc(-n2cnnc2)c(-c2ccc3c(c2)OCCO3)c1	none
CCn1c(=O)c(-c2nc(-c3ccc(Cl)c(F)c3)no2)c(O)c2ccccc21	none
O=c1cc(Cn2cncn2)nc2n1CCCN(Cc1ccoc1)C2	none
CCOC(=O)CSC1=Nc2ccccc2C2=NC(CCC(=O)NCc3ccccc3OC)C(=O)N12 (configuration not stated)	none
Cc1nn(C)c(C)c1-c1ccnc(NCCN2CCN(C(C)C)CC2)n1	none
CN(C)c1ccc(-c2nc3c([nH]2)c(=O)n(C)c(=O)n3C)cc1	none
CCCCC(=O)Nc1ccc(-c2nc(-c3ccccc3)co2)cc1	none
C#CCOC(=O)NC(=O)c1ccc(C(F)(F)F)cc1	none
Cc1nc2sccn2c1CN1CCC(N)CC1	none
Cc1nn(-c2ccccc2)c(Cl)c1C(=O)Oc1ccc(OCc2ccccc2)cc1	Tg IFNy HTS -97
CCOC(=O)c1cc(C)nc2c1c(=O)n(Cc1nc(-c3ccccc3OCC)oc1C)c(=O)n2C	none
COCc1cc(=O)[nH]c(SC2CC(=O)N(c3ccc(N4CCOCC4)cc3)C2=O)n1 (configuration not stated)	none
COc1ccccc1Nc1nc(-c2nnc(-c3ccccc3)o2)nc2ccccc12	Tg IFNy HTS -92
Cc1nc2ncc(C(=O)NC3CC(C)(C)Oc4ccccc43)c(C)n2n1 (configuration not stated)	none
Cc1ccc(F)c(NC(=O)Nc2ccc(-c3cccc4[nH]nc(N)c34)cc2)c1	Tg IFNy HTS -75
CN(C)CCN1CCc2ncc(CNS(C)(=O)=O)n2CC1	none
O=C(C1CC1)N1CCc2cc(-c3csc(C4CC4)n3)ccc21	Tg IFNy HTS -112.5
CCN(CC)C(=O)c1cn(-c2ccccc2)nc1C12CC3CC(CC(C3)C1)C2	none
CCc1cc(C(=O)Cc2nc3ccccc3s2)c(O)cc1O	none
Cc1cc(C)c2c(=O)n(Cc3nc(-c4cccc(Cl)c4)oc3C)c(=O)n(-c3ccccc3)c2n1	none
COc1ccc(NC(=O)Cn2c(=O)cc(C(=O)N3CCOCC3)c3ccccc32)cc1OC	none
CC(C)C(OC(=O)CN1C(=O)COc2ccccc21)C(=O)NCc1ccco1 (configuration not stated)	none
CCCc1cnc(C)nc1N1CCC(O)(C(=O)O)CC1	none
COc1ccc(S(=O)(=O)N(Cc2nc(-c3cccc(Cl)c3)oc2C)c2ccccc2OC)cc1	none
COc1ccc(OC)c(Nc2nc(-c3nnc(-c4ccc(Cl)cc4)o3)nc3ccccc23)c1	none
Cc1ccc(S(=O)(=O)N2CCC3(CC2)NCCN=C3NCc2ccc(F)cc2)cc1C	none
Cc1ccc(NC(=S)N2CCCc3ccccc32)c(C)c1	none
C[C@H](NC(=O)C[C@H]1CC[C@H]2[C@@H](COc3ccc(NS(=O)(=O)c4ccc(Cl)cc4)cc3C(=O)N2C)O1)c1ccccc1	none
O=C(Cc1ccc(Cl)cc1)N1CC2(CCN(Cc3ccc(C(F)(F)F)cc3)CC2)C1	Tg IFNy HTS -80
CCn1cc(C(CNC(=O)Nc2cc(Cl)c(OC)cc2OC)c2cccnc2)c2ccccc21 (configuration not stated)	none
COc1cccc(S(=O)(=O)N2C[C@@H]3N[C@H](C2)C3c2ccc(-c3ccccc3F)cc2)c1 (some centres not stated)	none
Cn1c(=O)c2c(nc(CN3CCc4ccccc4C3)n2Cc2ccccc2F)n(C)c1=O	Tg IFNy HTS -79
Cn1cc(C(=O)N2CCCC3(CCN(c4cccnc4)C3=O)C2)cn1 (configuration not stated)	none
O=C(Cn1ncc2c(N3CCCC3)ncnc21)Nc1ccc(F)c(Cl)c1	none
CN(Cc1cccc2ncccc12)Cc1cnn2cccnc12	none
CC(C)(C)NC(=O)Cn1c(SCC(=O)NCc2ccco2)nc2ccccc21	none
